Only some compounds are listed: those with a hit (about 11% of all), similar ones and a draw of the others.
FLuc inh: inhibitors of firefly (Photinus pyralis) luciferase | P08659 | purified P. pyralis luciferase, luminescence, biochemical | Potency, µM (doses to about 115 µM), actives largely listed as inhibitors | 76,000 tested, 2.5% active; further: on the % scale 0 is the no-effect control and ±100 the full control effect; nearly all actives have a fitted effect of over 65% in size
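FLuc 10nM, D-luciferin 10uM, ATP 10uM, Mg acetate 10mM, Tris acetate pH 7.5, Tween/BSA; cpd qHTS; enzyme added last; CCD luminescence.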
hNpr1 antagonist: human Npr1 receptor antagonism; Potency, µM (doses to about 46.3 µM), for inactives: top-dose activity change, negative = inhibition, actives largely listed as inhibitors; HEK293 hNpr1 GloSensor cGMP, ANP-stimulated luminescence; 76,000 tested, 1.6% active; P16066; calls by dose curve; further: on the % scale 0 is the no-effect control and ±100 the full control effect; nearly all actives have a fitted effect of over 60% in size
Target sequence (P16066 whole entry, looked up): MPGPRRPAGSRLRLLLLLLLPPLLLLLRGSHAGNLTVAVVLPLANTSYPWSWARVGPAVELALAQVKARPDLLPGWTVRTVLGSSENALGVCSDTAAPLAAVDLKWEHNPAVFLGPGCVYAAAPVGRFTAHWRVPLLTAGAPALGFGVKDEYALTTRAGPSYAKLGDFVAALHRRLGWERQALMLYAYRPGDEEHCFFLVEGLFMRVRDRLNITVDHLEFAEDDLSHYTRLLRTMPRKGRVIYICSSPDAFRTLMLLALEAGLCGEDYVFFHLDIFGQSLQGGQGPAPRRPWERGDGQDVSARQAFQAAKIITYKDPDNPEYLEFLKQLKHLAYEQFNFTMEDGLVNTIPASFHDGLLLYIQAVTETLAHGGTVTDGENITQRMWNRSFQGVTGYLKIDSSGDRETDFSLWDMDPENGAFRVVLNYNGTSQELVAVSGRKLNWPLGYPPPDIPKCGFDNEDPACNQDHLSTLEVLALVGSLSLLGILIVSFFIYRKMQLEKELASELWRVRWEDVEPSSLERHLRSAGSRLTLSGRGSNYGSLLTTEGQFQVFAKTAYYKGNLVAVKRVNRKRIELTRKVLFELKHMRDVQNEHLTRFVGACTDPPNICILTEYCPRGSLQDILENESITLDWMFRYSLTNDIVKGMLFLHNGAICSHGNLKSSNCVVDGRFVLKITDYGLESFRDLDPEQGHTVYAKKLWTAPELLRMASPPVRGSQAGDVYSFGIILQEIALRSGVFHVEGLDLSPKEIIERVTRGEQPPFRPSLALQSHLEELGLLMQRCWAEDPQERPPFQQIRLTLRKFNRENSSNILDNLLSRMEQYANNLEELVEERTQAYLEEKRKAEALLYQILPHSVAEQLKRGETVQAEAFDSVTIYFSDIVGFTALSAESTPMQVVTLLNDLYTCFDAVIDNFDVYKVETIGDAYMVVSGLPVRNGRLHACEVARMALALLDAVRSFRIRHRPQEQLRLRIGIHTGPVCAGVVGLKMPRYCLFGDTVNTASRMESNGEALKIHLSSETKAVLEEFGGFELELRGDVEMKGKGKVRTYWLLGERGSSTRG
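HEK293 cells stably expressing human Npr1 and cGMP GloSensor pGS-40F, loaded 2 h with 2% GloSensor reagent, given compound 30 min at room temperature. Luminescence read before and 20 min after 0.1 nM hNppA.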
3T3 cytotox: cytotoxic compounds in NIH 3T3 cells | NIH 3T3 viability, CellTiter-Glo ATP luminescence, 48-72 h | Potency, µM (titrated, usually from 96.7 µM), without a hit: top-dose activity change, negative = cytotoxicity, most hits filed as inhibitors | 94,000 tested, 4.3% active | AID 1345082; further: on the % scale 0 is the no-effect control and ±100 the full control effect; nearly all actives have a fitted effect of over 55% in size
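Cells were seeded at 400 per well, treated with pin-transferred compound, and kept 48 or 72 hr at 37 °C before CellTiter-Glo addition and luminescence imaging of cellular ATP.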
HEK293 tox: HEK 293 cell cytotoxicity | HEK 293 viability, ATP luminescence (CellTiter-Glo), 48-72 h | Potency, µM (series often up to 115 µM), without a hit: top-dose activity change, negative = cytotoxicity, actives largely listed as inhibitors | 94,000 tested, 6.6% active | AID 1345083; further: on the % scale 0 is the no-effect control and ±100 the full control effect; nearly all actives have a fitted effect of over 60% in size
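250 HEK 293 cells/well; compound by pintool; incubated 48 or 72 hr at 37 degree Celsius; CellTiter-Glo added, 10 min RT, luminescence imaged.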
Npr1 antag conf: hNpr1 antagonism, confirmation assay | shares compounds with hNpr1 antagonist | 1,400 tested, 76% active | HEK293 hNpr1 cGMP GloSensor luminescence, ANP-stimulated | Potency, µM (series often up to 57.6 µM), for inactives: at the top dose activity change, negative = inhibition, actives largely listed as inhibitors; calls by dose curve; further: nearly all actives have a fitted effect of over 70% in size
NPR2 antag: antagonizes human Npr2, subtype selectivity check; shares compounds with hNpr1 antagonist; HEK293 hNpr2 GloSensor cGMP luminescence, CNP-stimulated; Potency, µM (doses to about 57.6 µM), for inactives: at the highest dose activity change, negative = inhibition, hits mostly inhibitors; 1,400 tested, 67% active; calls by dose curve; further: nearly all actives have a fitted effect of over 70% in size
FLuc counter: counter-screen for Npr1 antagonists: firefly luciferase inhibitors; shares compounds with hNpr1 antagonist; purified FLuc enzyme, luminescence, Km substrate; Potency, µM (highest dose often 57.6 µM), without a hit: top-dose activity change, negative = inhibition, most hits filed as inhibitors; 1,400 tested, 0.7% active; AID 1347047; further: 0% is about no effect
GloSensor cGMP: control cell line activity, Npr1 antagonist counter-screen; shares compounds with hNpr1 antagonist; HEK293 GloSensor cGMP, SNP-stimulated, luminescence; Potency, µM (series often up to 57.6 µM), for inactives: at the top dose activity change, negative = inhibition, most hits filed as inhibitors; 1,400 tested, 69% active; AID 1347051; calls by dose curve; further: on the % scale 0 is the no-effect control and ±100 the full control effect; nearly all actives have a fitted effect of over 70% in size
* hit, by the source's call; i = inactive; ? = inconclusive; / = not tested or not shown; [ ] = another dose, or the depositor's remark. Unless noted, the call rests on the fitted dose curve; in most records, active means well fitted curve in the direction sought with a large enough effect; inconclusive means small, poorly fitted or top-dose-only effect, or another doubt; inactive means no such curve, though single readings can be large; an effect the other way counts as inactive or inconclusive. Potency means the concentration at half of the fitted maximal effect.

SMILES	FLuc inh	hNpr1 antagonist	3T3 cytotox	HEK293 tox	Npr1 antag conf	NPR2 antag	FLuc counter	GloSensor cGMP
COc1ccc(CC(=O)NC2CCN(c3cc(-c4ccc(Cl)cc4)[nH]n3)CC2)cc1OC	i	17.8µM*	?	39.8µM*	24.3µM*	21.7µM*	-0.6%	24.3µM*
N#Cc1cccc(CN2C[C@@H](CO)[C@H](c3ccccn3)C2)c1	i	-0.1%	?	-12.5%	/	/	/	/
CC(=O)N1C2CCC1CN(c1ccc(C(F)(F)F)cc1)C2	/	/	?	-28.3%[172 µM]	/	/	/	/
COc1ccc(C2Cn3nnc(C(=O)N4CCC(C(=O)Nc5cccc(Cl)c5)CC4)c3CO2)cc1 (stereo not drawn)	i	0.2%	-5.9%	-27.0%	/	/	/	/
Cc1c(C(C)NC(=O)c2cc(CC(C)C)nn2C)cnn1-c1ccccc1 (stereo not drawn)	i	0.282µM*	-41.9%	-80.8%	0.432µM*	0.485µM*	0.0%	0.432µM*
COc1ccccc1-c1cccc(C(=O)N2CCC[C@H]2C(=O)NC(C)C)c1	/	/	-31.3%	-4.1%	/	/	/	/
Cc1ccc(N2Cc3c(ncnc3N3CCN(c4ncccn4)CC3)N(C)CC2=O)cc1	i	1.4%	-10.2%	-20.3%	/	/	/	/
COc1ccccc1-c1ccc(C(=O)N2CCC(C(=O)N3CCCC3)CC2)cc1	/	/	-17.8%	?	/	/	/	/
Cc1nn2c(c1-c1ccccc1[S+](C)(=O)[O-])N(Cc1ccc(C(=O)O)s1)CCC2	i	3.16µM*	12.6µM*	?	9.94µM*	28µM*	2.5%[86.2 µM]	4.98µM*
O=S1(=O)CC(COCc2ccccc2)CN1c1ccccc1 (stereo not drawn)	/	/	?	-16.3%	/	/	/	/
O=C(NCCC1CCN(C(=O)Nc2ccccc2)CC1)c1ccc(F)cc1	?	-14.5%	-5.2%	2.5%	/	/	/	/
CCCc1ccc2oc(C(=O)N(CC)Cc3ccncc3)c(C)c2c1	i	12.6µM*	?	25.1µM*	19.3µM*	19.3µM*	-12.9%	17.2µM*
COc1ccc(C(=O)N2CCN(c3cc(-c4ccc(F)cc4)[nH]n3)CC2)cc1	i	?	?	?	21.7µM*	24.3µM*	2.5%	27.3µM*
O=C(CCc1nc2ccccc2s1)N1CCC(Cc2noc(-c3ccc(F)cc3)n2)C1 (stereo not drawn)	i	11.2µM*	?	39.8µM*	21.7µM*	21.7µM*	-7.6%	21.7µM*
CC1=C[C@@H](CN2CCOCC2)[C@H](C(C)C)C[C@H]1Cc1nnc(-c2ccc(N(C)C)cc2)o1	i	-26.1%	?	?	/	/	/	/
COc1ccc(-c2cc(N3CCCN(C(=O)c4cccc(Br)c4)CC3)n[nH]2)cc1	i	?	?	?	?	13.7µM*	-8.6%	-21.5%
Cc1ccc(OCC(=O)N2CCC(Cc3n[nH]c(C)n3)CC2)cc1	i	-2.7%	-1.7%	-15.5%	/	/	/	/
COc1ccc(-c2noc(CC3CCN(C(=O)COc4ccc(C)cc4)CC3)n2)cc1	i	6.31µM*	?	?	7.69µM*	8.62µM*	-12.5%	8.62µM*
COc1ccc(C(=O)N2CCC(Cc3nc(-c4ccc(F)cc4)no3)CC2)c(C)c1	i	1.41µM*	?	?	1.53µM*	2.17µM*	0.0%	1.72µM*
Cc1ccc(OCCC2CCN(C(=O)Cc3cccnc3)C2)cc1 (stereo not drawn)	i	?	-29.2%	?	?	?	-5.5%	?
CNC(=O)N1CCCC(c2nc(CCOCC3CCCC3)no2)C1 (stereo not drawn)	i	?	-28.9%	?	?	?	-0.7%	?
O=C(c1cocn1)N1CCNc2cnc(Nc3cccc(C(F)(F)F)c3)nc2C1	i	31.6µM*	?	70.8µM*	35.3µM*	35.3µM*	-1.5%[86.2 µM]	31.4µM*
NC1CC(c2cc(N3CCN(c4cnccn4)CC3)nc(C3CC3)n2)C1 (stereo not drawn)	i	13.7%	?	?	/	/	/	/
Cc1cc(=O)n(CC(=O)Nc2ccc(Br)cc2F)c(N2CCc3ccccc3C2)n1	i	?	?	?	-29.0%	?	0.4%	-16.0%
O=C(c1ccc2[nH]ccc2c1)N1CCN(c2cc(-c3ccccc3)[nH]n2)CC1	i	?	?	?	?	?	1.2%	-27.1%
SMILES	FLuc inh	hNpr1 antagonist	3T3 cytotox	HEK293 tox	Npr1 antag conf	NPR2 antag	FLuc counter	GloSensor cGMP
COc1ccc(C(=O)Nc2ccc(-c3noc([C@@H]4CCCN4Cc4ccco4)n3)cn2)cc1	i	12.6µM*	?	?	13.7µM*	19.3µM*	?	17.2µM*
O=C(CCC1CCCN(S(=O)(=O)c2cccc(F)c2)C1)NC1CCCCC1 (stereo not drawn)	i	15.8µM*	?	?	27.3µM*	24.3µM*	0.0%	24.3µM*
COc1ccc(CNC(=O)C2CCN(C(=O)c3nnn4c3COC(c3ccc(C)cc3)C4)CC2)cc1 (stereo not drawn)	i	3.5%	i	1.4%	/	/	/	/
OC[C@@H]1CNC[C@H]1C1CCN(Cc2ccc(Br)cc2F)CC1	i	-7.6%	?	?	/	/	/	/
COc1ccc([C@@H]2CN(c3nnnn3-c3ccccc3)C[C@H]2NC(C)=O)cc1	i	?	-20.1%	-22.4%	?	?	1.3%	1.8%
COc1ccc(-c2cnc3[nH]cc(CC(=O)Nc4cccc(N(C)C)c4)c3c2)cc1	i	?	?	?	?	?	-9.0%[86.2 µM]	-24.6%[86.2 µM]
CCOCC(=O)N1CCN(c2nnnn2-c2ccccc2)CC(O)C1 (stereo not drawn)	i	0.0%	i	0.2%	/	/	/	/
O=C(Cc1cccc(Cl)c1)N1CCc2c(n(CCOc3ccccc3)n(-c3ccccc3)c2=O)C1	i	-14.9%	?	?	/	/	/	/
CN(Cc1ccc(C2CC(=O)Nc3n[nH]c(C4CCC4)c32)o1)S(C)(=O)=O (stereo not drawn)	i	4.7%	i	i	/	/	/	/
Clc1ccc(C2Cn3nnc(-c4nc(-c5ccccn5)no4)c3CO2)cc1 (stereo not drawn)	?	-13.6%	-30.3%	-25.0%	/	/	/	/
O=C(c1ccc(Cl)cc1)N1CCNc2cnc(Nc3ccccc3)nc2C1	i	31.6µM*	?	?	35.3µM*	35.3µM*	-2.3%[86.2 µM]	35.3µM*
COc1cccc(CC(=O)N2CCCN(c3cc(-c4ccc(Br)cc4)[nH]n3)CC2)c1	i	11.2µM*	35.5µM*	44.7µM*	24.3µM*	24.3µM*	-1.4%	21.7µM*
